KKLEB cytotox: cytotoxicity in KKLEB CF airway cells, primary screen, cytotoxicity control for CF NF-kB inhibitor project, cell-based, uHTS, fluorescence assay plates. KKLEB CF airway cells viability, ATPlite luminescence, overnight; active compounds read low; cells stimulated with P. aeruginosa culture filtrate. activity change (cytotoxicity), % at 5 µM. 360,000 tested, 0.36% active;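 active = corrected activity change at or below -50% at 5 µM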
CF NFkB block: inhibitors of PAF-induced NF-kB signaling, primary screen, cell-based, GFP fluorescence, uHTS. AID 588850, 2011. KKLEB NF-kB-GFP reporter, GFP fluorescence overnight. 360,000 tested, 0.86% active. inhibition, % at 5 µM;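 active = at least 50% inhibition at 5 µM, scaled per plate between neutral and stimulator controls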;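 note: PAF is a Pseudomonas aeruginosa culture filtrate used as stimulus; plate controls were PAF-stimulated DMSO wells for no effect and unstimulated DMSO wells for full effect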
TROY signal inh: inhibitors of TROY-driven NF-kB signaling, primary screen, Q293 LMP1-TROYcd cells, NF-kB luciferase, uHTS; Q293 LMP1-TROYcd NF-kB luciferase reporter, 4 h; inhibition, % at 10 µM; 360,000 tested, 0.98% active; AID 1347056, 2019;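 active = compounds whose plate-normalised and pattern-corrected inhibition of the luciferase reporter signal at the single screening dose is 50% or more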
Peg3 promoter: Peg3 promoter-driven luciferase inhibitors, primary screen, cell-based, HeLa, luciferase luminescence. HeLa PEG-Prom luciferase reporter, overnight. inhibition, % at 20 µM. 360,000 tested, 1.7% active. AID 588405, 2011;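 active = inhibition of at least 50% at 20 µM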
HIF-2a block: HIF-2a reporter inhibitors, primary screen, luminescence, 786-0 RCC cells; inhibition, % at 18.8 µM; AID 624352, 2012; 786-0 RCC cells HIF-2a reporter, luciferase luminescence, overnight; 360,000 tested, 0.72% active;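 active = inhibition of the luminescence signal of 40% or more relative to plate controls, in a single-dose primary screen at 18.75 µM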
TWEAK-Fn14 inh: inhibitors of TWEAK-Fn14 signaling, primary screen, luciferase reporter cells, uHTS. TWEAK-stimulated Fn14 reporter cells, luciferase luminescence, 8 h. inhibition, % at 10 µM. 360,000 tested, 2% active. AID 1159606, 2016; in the data active = inhibition above about 50%
Mdm2-MdmX confirm: retested Mdm2-MdmX interaction blockers, confirmation, cell-based, luminescence, single concentration, set 2; shares compounds with HIF-2a block; inhibition, % at 8 µM; SaOS-2 split-luciferase Mdm2/MdmX complementation; 740 tested, 99% active;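 active = mean inhibition of the luminescence signal across two replicates at or above 26 percent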
Target sequence (O15151 whole entry, looked up): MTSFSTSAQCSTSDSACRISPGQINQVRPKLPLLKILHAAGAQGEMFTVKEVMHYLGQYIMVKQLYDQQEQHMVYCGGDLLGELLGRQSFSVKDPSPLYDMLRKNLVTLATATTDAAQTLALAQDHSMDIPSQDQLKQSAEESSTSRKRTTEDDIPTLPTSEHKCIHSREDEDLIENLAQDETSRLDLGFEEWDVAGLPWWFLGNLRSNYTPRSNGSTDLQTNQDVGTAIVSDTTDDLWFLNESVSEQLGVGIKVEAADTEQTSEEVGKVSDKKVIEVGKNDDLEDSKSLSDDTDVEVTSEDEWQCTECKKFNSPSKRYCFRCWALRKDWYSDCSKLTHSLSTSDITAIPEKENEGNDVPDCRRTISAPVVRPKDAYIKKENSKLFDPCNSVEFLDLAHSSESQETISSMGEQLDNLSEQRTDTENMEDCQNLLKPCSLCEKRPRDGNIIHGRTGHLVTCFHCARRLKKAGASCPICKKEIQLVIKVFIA
Target sequence (Q00987 whole entry, looked up): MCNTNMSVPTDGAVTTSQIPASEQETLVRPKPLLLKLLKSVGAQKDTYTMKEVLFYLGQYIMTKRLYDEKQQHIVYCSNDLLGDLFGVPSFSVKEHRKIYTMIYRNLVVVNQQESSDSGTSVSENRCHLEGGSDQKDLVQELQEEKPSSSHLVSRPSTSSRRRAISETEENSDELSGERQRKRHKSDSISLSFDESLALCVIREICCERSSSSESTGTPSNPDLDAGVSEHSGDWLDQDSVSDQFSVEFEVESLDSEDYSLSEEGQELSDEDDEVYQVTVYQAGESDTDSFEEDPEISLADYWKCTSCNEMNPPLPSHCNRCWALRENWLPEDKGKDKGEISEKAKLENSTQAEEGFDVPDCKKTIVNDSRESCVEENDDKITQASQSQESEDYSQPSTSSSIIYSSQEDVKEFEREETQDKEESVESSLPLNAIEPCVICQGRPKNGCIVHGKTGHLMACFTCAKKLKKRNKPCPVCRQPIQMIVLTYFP
HIF-2a inh conf: HIF-2a reporter inhibitor retest, confirmation, luminescence, 786-0 RCC cells. shares compounds with HIF-2a block. HIF-2a luciferase reporter luminescence, overnight. inhibition, % at 18.8 µM. 1,800 tested, 56% active. AID 651580, 2012;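 active = mean inhibition across four replicates of at least 40 percent at the single tested concentration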
HIF-1a cs: HIF-1a luciferase reporter signal reduction – MiaPaCa-2 cells, single concentration, counter-screen for HIF-2a inhibitor project, confirmation; shares compounds with HIF-2a block; MiaPaCa-2 HIF-1a luciferase reporter, desferoxamine, overnight; inhibition, % at 18.8 µM; 1,800 tested, 72% active;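 active = mean inhibition of the reporter signal across four replicates at the single tested dose of 50% or more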
* = called active by the depositor; · = no result shown. Compounds with a hit are over-represented: about 4% of the library has one in this group of screens.

SMILES	KKLEB cytotox	CF NFkB block	TROY signal inh	Peg3 promoter	HIF-2a block	TWEAK-Fn14 inh	HIF-2a inh conf	HIF-1a cs	others
O=C(C(=Cc1ccccc1)CN1CCCCC1)c1ccccc1	-84*	80*	42	103*	80*	102*	98*	105*
CCN(Cc1ccccc1)c1ccc(/C=N/N=C(N)N)cc1	-18	35	34	108*	93*	44	3	108*	Mdm2-MdmX confirm=103*
CNC(=O)COC(=O)/C=C/c1cn(-c2ccccc2)nc1-c1ccc2c(c1)OCCO2	-5	10	0	8	15	8	·	·
CN1CCC2CC1c1cc(-c3ccc(C(F)(F)F)cc3)ccc12 (centres undefined)	-2	10	4	6	-14	11	·	·
O=C(c1ccccc1)c1cc(Cl)ccc1N1C(=O)C=CC1=O	-14	58*	-8	105*	75*	5	78*	-11
COc1ccccc1NC(=S)N=Nc1c(O)[nH]c2ccc(Br)cc12	-18	23	-12	92*	7	-18	·	·	Mdm2-MdmX confirm=84*
O=C(N/N=C/c1ccc([N+](=O)[O-])o1)c1ccc2c(c1)OCO2	-2	-5	-10	13	56*	-14	52*	59*
CC(C)C[C@H]1CN(CCCC[C@H]2CNC(=O)C(=O)N2CCc2ccccc2)C(=O)C(=O)N1CC1CCCCC1	·	·	-11	·	6	-5	·	·
CCN(Cc1ccccc1)C(=O)c1cc(-c2ccc(OC)c(OC)c2)nc2ccccc12	-8	-35	-20	49	11	-5	·	·
COc1ccc(Br)cc1C(C[N+](=O)[O-])c1c(N)n(C)c(=O)n(C)c1=O (centres undefined)	-8	-8	33	68*	58*	45	21	86*
Cc1ccccc1S(=O)(=O)Cc1ccc(C(=O)N2CC(C)CC(C)C2)o1 (centres undefined)	4	4	-5	5	-9	-9	·	·
COC(=O)c1ccc(CN(c2ccc(C(=O)O)c(O)c2)S(=O)(=O)c2ccc(Cl)c([N+](=O)[O-])c2)cc1	-5	23	44	55*	77*	-1	5	57*
CN(C)CCN(C(=O)c1cc(Cl)sc1Cl)c1nc2ccc(F)cc2s1	8	6	-28	-71	-81	-35	·	·
N[C@@H](Cc1ccccc1)C(=O)N1CCC(C(=O)N[C@@H](Cc2c[nH]c3ccccc23)C(=O)O)CC1	8	-3	4	8	13	13	·	·
CN(C(=O)c1cc(S(=O)(=O)N2CCCCC2)c[nH]1)C1CCCCC1	-12	-3	0	15	19	-3	·	·
Cc1ccc2c(c1)c1ccc3c(c1n2C)C(=O)C=CC3=O	-3	-2	13	107*	79*	19	·	·	Mdm2-MdmX confirm=102*
O=C(c1ccc(-c2ccccc2)cc1)c1ccccc1C(=O)N1CCOCC1	-11	-14	-1	-23	-22	14	·	·
N#Cc1c(N)nc(Sc2ccc(Cl)cc2)c(C#N)c1-c1ccccc1Cl	-16	46	48	52*	47*	58*	16	45
Cc1ccc(C)c(OCc2ccc(C(=O)NN)o2)c1	0	-18	5	-2	40*	34	29	-4
Cc1cccc(CS(=O)(=O)c2nnc([C@H](Cc3ccccc3)NC(=O)OC(C)(C)C)o2)c1	-22	69*	14	106*	8	29	·	·	Mdm2-MdmX confirm=103*
CSc1ccc(/C=C/c2ccc3cccc(O)c3n2)cc1	-10	-5	33	-77	-124	15	·	·
O=C(N/N=C/c1ccc([N+](=O)[O-])s1)c1ccccc1	40	-35	-25	1	51*	-12	49*	67*
COc1cccc(CNS(=O)(=O)c2ccc3c(c2)C(C)(C)C(=O)N3C)c1	-1	5	13	-1	9	-11	·	·
CCN(CC)S(=O)(=O)c1ccc(N/N=C/c2ccc(O)cc2O)nc1	4	-1	25	42	2	-1	·	·	Mdm2-MdmX confirm=87*
CCc1c(C)c2ccc(OCC(=O)OC)cc2oc1=O	4	-4	-6	3	14	-23	·	·
SMILES	KKLEB cytotox	CF NFkB block	TROY signal inh	Peg3 promoter	HIF-2a block	TWEAK-Fn14 inh	HIF-2a inh conf	HIF-1a cs	others
CS(=O)(=O)N1CCN(c2ccc(NC(=O)c3ccc([N+](=O)[O-])o3)cc2)CC1	-65*	84*	-19	104*	79*	1	10	57*
COc1cc(C(C)=O)ccc1OCC(=O)NCC(c1ccc(F)cc1)N1CCOCC1 (centres undefined)	-10	-9	19	3	-7	-6	·	·
Cc1cccc([C@@H]2[C@@H]3C(=O)N(Cc4ccccc4)C(=O)[C@@H]3[C@]3(Cc4ccc(Cl)cc4)C(=O)N(c4ccc(Br)cc4)C(=O)N23)c1	-12	5	-1	7	6	15	·	·	Mdm2-MdmX confirm=102*
CCc1ccc(-c2nnn(CCC(=O)OC)n2)cc1	-5	2	30	-27	87*	22	94*	70*
CCc1nc2ccc(C(=O)NCCCn3ccnc3)cn2c1N(C)Cc1ccc(OC)cc1	-5	18	-4	-17	-7	-9	·	·
CC(C)CN(C(=O)COC(=O)CSc1ccccc1)c1c(N)n(Cc2ccccc2)c(=O)[nH]c1=O	-1	10	2	-16	-8	14	·	·
Cc1ccccc1NC(=O)/C=C/c1ccc([N+](=O)[O-])s1	-59*	66*	-34	107*	86*	95*	68*	104*
CN(C)CCCNc1cc(C(C)(C)C)nc2c(-c3ccc(Cl)cc3)cnn12	-19	38	-20	104*	-42	-48	·	·	Mdm2-MdmX confirm=102*
O=C(Nc1ccon1)c1ccc(N2CCCCC2)c([N+](=O)[O-])c1	-10	-7	-54	-314	-252	-11	·	·
CCOc1ccc(NC(=O)COC(=O)C2C3CC4OC(=O)C2C4C3)cc1 (centres undefined)	1	-2	-8	-5	-7	-23	·	·
COc1ccc(CCNC(=O)c2cc([N+](=O)[O-])ccc2N2CCOCC2)cc1	0	3	9	19	0	-6	·	·
CC1(C)CC(=O)C2=C(C1)OC1=C(C(=O)CC(C)(C)C1)C2c1ccc(O)cc1O	-54*	97*	82*	108*	93*	104*	97*	106*	Mdm2-MdmX confirm=103*
C#CCNC(=O)C[C@@H]1C[C@@]2(C(=O)OCC)CCCC=C2N(Cc2ccc3c(c2)OCO3)C1=O	·	·	-1	·	-4	11	·	·

Screening data (PubChem BioAssay)
